From PMC13494018 come the findings set out here.

B1: design_486_d4f32670-1303-4d79-8413-1b14cb3eff50_1473_dldesign_0_cycle1_af2pred (protein)
chain: GSMAAAAAAEAARRAALLAEAQAKMNEASKAAIEATKTDPAKAKYYNEALALYQEAAALANDGSKYEEAKEKLKEGDKLMEKV
B2: design_486_d4f32670-1303-4d79-8413-1b14cb3eff50_1495_dldesign_0_cycle1_af2pred (protein)
chain: AAALAAAEAKAKAYIEKVKALDPELGKKTAEAVKKGVKSTPETAAALGNEVTAAAPEEAKPYVAAAIAQAILANALS
B3: design_486_d4f32670-1303-4d79-8413-1b14cb3eff50_1562_dldesign_0_cycle1_af2pred (protein)
chain: MEEREKVAESMKKMLDAIGEIAAAETGEEGKKMAEEAKKEVEEAAKKGLSPEEIAAVANKKAAEILKVTMAAARAK
B4: design_486_d4f32670-1303-4d79-8413-1b14cb3eff50_1519_dldesign_0_cycle1_af2pred (protein)
chain: DEVAKLVDETAAAARAAVAAAARTAAAGTPEQSAALSSLMVATLQAVGDAYRALTDPAEAKAAAEKARALAEELAARTAEIQA
B5: design_486_d4f32670-1303-4d79-8413-1b14cb3eff50_1613_dldesign_0_cycle1_af2pred (protein)
chain: AAAYKKAVAALDAVVAEAAAISEGAGLIATNIKTQGLTQGAAAKDPAEAAKIVEAALKLATDSVTKYVESSAALR
B6: design_486_d4f32670-1303-4d79-8413-1b14cb3eff50_1067_dldesign_0_cycle1_af2pred (protein)
chain: ANAAQIKAAAQAAYKSAKEIAEEALELAKEGKKEEAEKKLKGAEKLGEIAAALAAQYGAAGDPAEGAALAKDIKEYLKEAKKELEKL
B7: design_486_d4f32670-1303-4d79-8413-1b14cb3eff50_1479_dldesign_0_cycle1_af2pred (protein)
chain: AEATQLLSEAIDLAKEIEENKKKATPEVAKIYDEALEEANKAMNLAAKASVADAATAAKLIAEAKKELEKAKELYEKAKKLEKE
B8: design_486_d4f32670-1303-4d79-8413-1b14cb3eff50_1586_dldesign_0_cycle1_af2pred (protein)
chain: AEERAAAIARATLAGSLALMRTMSPEDAIRLMEVLADILLSNPLTREYGERVAELARRAREEGPAAAEEAIREGAEIGEELRAA
B9: design_486_d4f32670-1303-4d79-8413-1b14cb3eff50_1359_dldesign_0_cycle1_af2pred (protein)
chain: AAAAADRAFAITKATAEASMKLMETMTAESALKLGETVAAILRAMAKAYPAHAAELNALADKVEATAKAVAEAKK
B10: design_486_d4f32670-1303-4d79-8413-1b14cb3eff50_1537_dldesign_0_cycle1_af2pred (protein)
chain: AAAAAAARALALAEEAAAALPPDAGARVREMVRRAVALLEAGDAGAAIQTLLDAIRYGTAAARAIDPARAATVANALTRAIVAISAAA
B11: design_486_d4f32670-1303-4d79-8413-1b14cb3eff50_1615_dldesign_0_cycle1_af2pred (protein)
chain: DGYIQLAIAYANAAANRASPEVAPKLREVAELAKKGATDPEALKKAIELAKKLAKEVPEVADLLEKAVEYLKEALKAVE
B12: design_486_d4f32670-1303-4d79-8413-1b14cb3eff50_1573_dldesign_0_cycle1_af2pred (protein)
chain: SLEEAKKKAKEVTEKGKEDLATLKEIAVQAAKQGQLAGAQAALNSAKVVAKATAEEVAKLVGPEAGEKALKEGEALVKEAKKEVEKAA
B13: design_486_d4f32670-1303-4d79-8413-1b14cb3eff50_1357_dldesign_0_cycle1_af2pred (protein)
chain: GMSEELAKELAEKVTKALAAASKAAAAALANPAVAAQANALLAQAVDYALKFQEAAKKDVEEAKKEAEKAIAAANELKALAAAA
B14: design_486_d4f32670-1303-4d79-8413-1b14cb3eff50_1517_dldesign_0_cycle1_af2pred (protein)
chain: AEAEKIIKEAKALAKEAKALAAQGAALDPAIAVIAAAAAAAAASAEKMVKENGEAKAEDAKKLLEVAKTLLEQAKAALEAALAAAA
B15: design_486_d4f32670-1303-4d79-8413-1b14cb3eff50_1336_dldesign_0_cycle1_af2pred (protein)
chain: DAAAQAKAVAEKGVELIKKADPETGKKVGELVEKGAASANAASLLLEAAQLAAEAAKKKGWTPEMRQGVHLLLLASSLAHQAAVAAA
B16: design_486_d4f32670-1303-4d79-8413-1b14cb3eff50_1569_dldesign_0_cycle1_af2pred (protein)
chain: NAQAKAFLDQGKAKMEAGKALIKEGKYEEAAAEFTRAYSYFLAAAGLARAAGDKALAAEAEKAAKEAEALAKEAKA
B17: design_486_d4f32670-1303-4d79-8413-1b14cb3eff50_1137_dldesign_0_cycle1_af2pred (protein)
chain: MEEAEEVMRRTFELAREARELRAEAERLAKLAEESGEAAPEAAAARAKAEEKVAEARRLGEEYPGAAALAEGTLAG
B18: design_486_d4f32670-1303-4d79-8413-1b14cb3eff50_1561_dldesign_0_cycle1_af2pred (protein)
chain: SEVEEKAKELAEKALALVKTGTGEAEAKKLLAAAPPEVVIQAIKVAAEKAKAEGPEMAAYANKLAAAANQALLEKN
B19: design_486_d4f32670-1303-4d79-8413-1b14cb3eff50_1391_dldesign_0_cycle1_af2pred (protein)
chain: DARLKKAAELLKKHTEAVLKGPVHPEAKLATAEVAIESAQGIYKAGADDAEVKAAAKEALAAAKELKERAEKELAAAEAAAAAA

Unmarked numbers belong to inactive results. No rule for the calls is given here.

In this assay the target is CD276, Q5ZPR3.
CD276, Q5ZPR3, sequence (Q5ZPR3 whole entry): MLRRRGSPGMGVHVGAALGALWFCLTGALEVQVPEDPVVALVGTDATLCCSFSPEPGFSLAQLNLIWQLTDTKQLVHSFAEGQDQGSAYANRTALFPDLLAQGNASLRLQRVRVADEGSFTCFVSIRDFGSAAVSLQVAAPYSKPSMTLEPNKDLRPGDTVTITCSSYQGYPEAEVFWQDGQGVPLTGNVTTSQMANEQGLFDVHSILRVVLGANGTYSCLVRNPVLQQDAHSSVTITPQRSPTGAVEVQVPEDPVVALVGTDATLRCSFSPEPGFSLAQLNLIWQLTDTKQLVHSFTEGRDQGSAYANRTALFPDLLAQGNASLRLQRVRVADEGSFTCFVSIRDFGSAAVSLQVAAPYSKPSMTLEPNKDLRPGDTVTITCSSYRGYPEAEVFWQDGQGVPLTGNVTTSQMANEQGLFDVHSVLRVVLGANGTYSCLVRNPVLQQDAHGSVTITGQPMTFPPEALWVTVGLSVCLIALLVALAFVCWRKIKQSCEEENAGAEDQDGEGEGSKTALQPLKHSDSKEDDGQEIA
On to B1, for which the “binding in a display sort” value was “not found”.
Turning to B2, the “binding in a display sort” value was “not found”.
Turning to B3, the “binding in a display sort” value was “not found”.
Turning to B4, the “binding in a display sort” value was “binds (active)”.
Turning to B5, the “binding in a display sort” value is “not found”.
Turning to B6, the “binding in a display sort” value is “not found”.
As for B7, the entry is “not found”.
For B8, the “binding in a display sort” value is “not found”.
With B9, the “binding in a display sort” value is “not found”.
Consider B10, for which the “binding in a display sort” value is “not found”.
Take B11: the “binding in a display sort” value was “not found”.
With B12, the “binding in a display sort” value was “not found”.
Consider B13, for which the “binding in a display sort” value was “not found”.
With B14, the “binding in a display sort” value is “not found”.
B15: the “binding in a display sort” value was “not found”.
Next, B16: “not found”.
Regarding B17, the “binding in a display sort” value was “not found”.
Turning to B18, the “binding in a display sort” value is “not found”.
For B19, the “binding in a display sort” value is “not found”.
